# PubChem BioAssay (EPA / NIEHS)
# Where “and” joins values, the source holds several entries; their conditions need not be identical. Equal values may be shown once. Calls of active or inactive are those of the source. Rule for the calls: active = hit-call score of the fitted dose curve at least 0.9, where 1 is the maximum; inactive = score below 0.9.
# System: not listed separately
# Assay: ATG_CRE_CIS: Attagene CIS-FACTORIAL HepG2 Assay for human cAMP Responsive Element (CRE) binding protein 3 (AID 2282926)
# Details: HepG2 CRE cis-reporter, Attagene multiplexed mRNA; actives raise or lower the signal
# How it was run: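 Induced reporter mRNA from a CRE cis element, measured in HepG2 among many multiplexed units at 24 h. Detection used RT-PCR plus capillary electrophoresis of fluorescent fragments; DMSO served as negative control.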
Structure (SMILES),outcome,AC50
CN(C)c1ccccc1,inactive,–
CCCCOC(=O)c1ccccc1C(=O)OCc1ccccc1,inactive,–
Cc1cccc(N)c1N,–,158 µM (active)
CCNS(=O)(=O)C(F)(F)C(F)(F)C(F)(F)C(F)(F)C(F)(F)C(F)(F)C(F)(F)C(F)(F)F,–,45.3 µM (active) and 16.1 µM (active) and 15.7 µM (active)
c1ccc2c(c1)oc1ccccc12,inactive,–
CCCCCCCCOC(=O)c1ccc(C(=O)OCCCCCCCC)c(C(=O)OCCCCCCCC)c1,inactive,–
Nc1ccc([N+](=O)[O-])cc1,inactive,–
CC(C)(OOC(C)(C)c1ccccc1)c1ccccc1,–,57.4 µM (active)
O=C(N[C@H](c1ccccc1)[C@@H]1CN2CCC1CC2)c1c(Cl)ccc(C(F)(F)F)c1Cl,inactive,–
c1ccc(NNc2ccccc2)cc1,inactive,–
Clc1ccccc1Cl,inactive,–
Cc1ccc(N)cc1,inactive,–
CCC(C)c1ccc(O)cc1 (stereo not given),–,59.7 µM (active)
Cc1ccc(N)c(N)c1,inactive,–
OCCCBr,inactive,–
Cc1cc(N=Nc2ccccc2C)ccc1N,inactive,–

# Biological target: CCAAT/enhancer-binding protein beta (Homo sapiens) (UniProt P17676)
# Sequence (P17676 whole entry, looked up): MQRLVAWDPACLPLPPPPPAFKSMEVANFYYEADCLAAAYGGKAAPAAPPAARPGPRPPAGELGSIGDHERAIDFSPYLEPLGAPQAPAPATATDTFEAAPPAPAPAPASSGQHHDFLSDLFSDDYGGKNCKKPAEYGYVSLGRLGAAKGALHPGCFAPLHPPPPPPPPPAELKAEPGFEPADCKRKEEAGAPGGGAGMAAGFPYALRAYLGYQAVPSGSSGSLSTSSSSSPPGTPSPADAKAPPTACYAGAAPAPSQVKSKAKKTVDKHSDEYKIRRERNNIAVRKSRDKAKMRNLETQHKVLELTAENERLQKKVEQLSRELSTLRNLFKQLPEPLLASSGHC
# Assay: ATG_C_EBP_CIS: Attagene CIS-FACTORIAL HepG2 Assay for human CCAAT/Enhancer Binding Protein (C/EBP) beta (AID 2282927)
# Details: HepG2 Attagene cis-factorial transcription factor reporter; actives raise or lower the signal
# How it was run: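 Endogenous transcription factor activity in human liver HepG2 cells is inferred from induction of a CEBPB-linked reporter mRNA. Exposure lasts 24 h; activity is fitted in both directions relative to DMSO.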
Structure (SMILES),outcome,AC50
OCCCl,inactive,–
CN(C)c1ccccc1,inactive,–
CCCCOC(=O)c1ccccc1C(=O)OCc1ccccc1,inactive,–
CCOc1cccc(C2(N3CCN(c4ccccc4)CC3)CCC(C)CC2)c1 (stereo not given),inactive,–
Cc1cccc(N)c1N,inactive,–
CS(=O)(=O)NC(=O)c1cc(Oc2ccc(C(F)(F)F)cc2Cl)ccc1[N+](=O)[O-],inactive,–
CCNS(=O)(=O)C(F)(F)C(F)(F)C(F)(F)C(F)(F)C(F)(F)C(F)(F)C(F)(F)C(F)(F)F,inactive,–
Clc1ccc(Cl)c(Cl)c1,inactive,–
CCCCC(CC)COC(=O)c1ccc(C(=O)OCC(CC)CCCC)c(C(=O)OCC(CC)CCCC)c1 (stereo not given),inactive,–
c1ccc2c(c1)oc1ccccc12,inactive,–
CCCCCCCCCCCCCN1CC(C)OC(C)C1 (stereo not given),inactive,–
CCCCCCCCOC(=O)c1ccc(C(=O)OCCCCCCCC)c(C(=O)OCCCCCCCC)c1,inactive,–
O=Cc1ccco1,inactive,–
Nc1ccc([N+](=O)[O-])cc1,inactive,–
CC(C)(OOC(C)(C)c1ccccc1)c1ccccc1,–,59.3 µM (active)
O=C1CCCO1,inactive,–
O=C(N[C@H](c1ccccc1)[C@@H]1CN2CCC1CC2)c1c(Cl)ccc(C(F)(F)F)c1Cl,inactive,–
Cn1cc(-c2ccccc2)c(=O)c(-c2cccc(C(F)(F)F)c2)c1,–,66.9 µM (active)
C1=Cc2cccc3cccc1c23,inactive,–
c1ccc(NNc2ccccc2)cc1,inactive,–
CCN(CC)N=O,inactive,–
Clc1ccccc1Cl,inactive,–
Cc1ccc(N)cc1,inactive,–
c1ccc(C2CO2)cc1 (stereo not given),inactive,–
CCC(C)c1ccc(O)cc1 (stereo not given),inactive,–
Cc1ccc(N)c(N)c1,inactive,–
OCCCBr,inactive,–
Cc1cc(N=Nc2ccccc2C)ccc1N,inactive,–

# System: not listed separately
# Assay: ATG_CMV_CIS: Attagene CIS-FACTORIAL HepG2 Assay for human CMV (Internal Marker) (AID 2282928);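 note: endpoint acts as a background internal control marker rather than a target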
# Details: HepG2 CMV promoter reporter, transcription factor profiling; actives raise or lower the signal
# How it was run: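 Readout: fluorescent reporter cDNA fragments separated by capillary electrophoresis after RT-PCR and HpaI cut. Cells: HepG2 carrying transfected cis-promoter reporter constructs, dosed 24 h. Endpoint serves as background internal-marker control, fit bidirectionally versus DMSO.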
Structure (SMILES),outcome,AC50
OCCCl,inactive,–
CN(C)c1ccccc1,inactive,–
CCCCOC(=O)c1ccccc1C(=O)OCc1ccccc1,inactive,–
CCOc1cccc(C2(N3CCN(c4ccccc4)CC3)CCC(C)CC2)c1 (stereo not given),inactive,–
Cc1cccc(N)c1N,–,30.3 µM (active)
CS(=O)(=O)NC(=O)c1cc(Oc2ccc(C(F)(F)F)cc2Cl)ccc1[N+](=O)[O-],inactive,–
CCNS(=O)(=O)C(F)(F)C(F)(F)C(F)(F)C(F)(F)C(F)(F)C(F)(F)C(F)(F)C(F)(F)F,inactive,–
Clc1ccc(Cl)c(Cl)c1,inactive,–
CCCCC(CC)COC(=O)c1ccc(C(=O)OCC(CC)CCCC)c(C(=O)OCC(CC)CCCC)c1 (stereo not given),inactive,–
c1ccc2c(c1)oc1ccccc12,inactive,–
CCCCCCCCCCCCCN1CC(C)OC(C)C1 (stereo not given),–,33.4 µM (active)
CCCCCCCCOC(=O)c1ccc(C(=O)OCCCCCCCC)c(C(=O)OCCCCCCCC)c1,inactive,–
O=Cc1ccco1,inactive,–
Nc1ccc([N+](=O)[O-])cc1,inactive,–
CC(C)(OOC(C)(C)c1ccccc1)c1ccccc1,–,48.7 µM (active)
O=C1CCCO1,inactive,–
O=C(N[C@H](c1ccccc1)[C@@H]1CN2CCC1CC2)c1c(Cl)ccc(C(F)(F)F)c1Cl,inactive,–
Cn1cc(-c2ccccc2)c(=O)c(-c2cccc(C(F)(F)F)c2)c1,inactive,–
C1=Cc2cccc3cccc1c23,inactive,–
c1ccc(NNc2ccccc2)cc1,inactive,–
CCN(CC)N=O,inactive,–
Clc1ccccc1Cl,inactive,–
Cc1ccc(N)cc1,inactive,–
c1ccc(C2CO2)cc1 (stereo not given),inactive,–
CCC(C)c1ccc(O)cc1 (stereo not given),–,65.8 µM (active)
Cc1ccc(N)c(N)c1,–,33.3 µM (active)
OCCCBr,inactive,–
Cc1cc(N=Nc2ccccc2C)ccc1N,inactive,–

# System: not listed separately
# Assay: ATG_DR4_LXR_CIS: Attagene CIS-FACTORIAL HepG2 Assay for human Liver X Receptor (LXR), DR4 submotif (AID 2282929)
# Details: HepG2 Attagene DR4 cis-reporter, mRNA transcription; actives raise or lower the signal
# How it was run: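 Cells were transfected with multiple reporter transcription units, exposed to chemicals for 24 hours, then lysed for RNA. Reporter mRNA induction was measured by RT-PCR with capillary electrophoresis detection and fitted in both directions relative to DMSO.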
Structure (SMILES),outcome,AC50
OCCCl,inactive,–
CN(C)c1ccccc1,inactive,–
CCCCOC(=O)c1ccccc1C(=O)OCc1ccccc1,inactive,–
CCOc1cccc(C2(N3CCN(c4ccccc4)CC3)CCC(C)CC2)c1 (stereo not given),inactive,–
Cc1cccc(N)c1N,inactive,–
CS(=O)(=O)NC(=O)c1cc(Oc2ccc(C(F)(F)F)cc2Cl)ccc1[N+](=O)[O-],inactive,–
CCNS(=O)(=O)C(F)(F)C(F)(F)C(F)(F)C(F)(F)C(F)(F)C(F)(F)C(F)(F)C(F)(F)F,inactive,–
Clc1ccc(Cl)c(Cl)c1,inactive,–
CCCCC(CC)COC(=O)c1ccc(C(=O)OCC(CC)CCCC)c(C(=O)OCC(CC)CCCC)c1 (stereo not given),inactive,–
c1ccc2c(c1)oc1ccccc12,inactive,–
CCCCCCCCCCCCCN1CC(C)OC(C)C1 (stereo not given),inactive,–
CCCCCCCCOC(=O)c1ccc(C(=O)OCCCCCCCC)c(C(=O)OCCCCCCCC)c1,inactive,–
O=Cc1ccco1,inactive,–
Nc1ccc([N+](=O)[O-])cc1,inactive,–
CC(C)(OOC(C)(C)c1ccccc1)c1ccccc1,–,63.9 µM (active)
O=C1CCCO1,inactive,–
O=C(N[C@H](c1ccccc1)[C@@H]1CN2CCC1CC2)c1c(Cl)ccc(C(F)(F)F)c1Cl,inactive,–
Cn1cc(-c2ccccc2)c(=O)c(-c2cccc(C(F)(F)F)c2)c1,–,73.7 µM (active)
C1=Cc2cccc3cccc1c23,inactive,–
c1ccc(NNc2ccccc2)cc1,–,100 µM (active)
CCN(CC)N=O,inactive,–
Clc1ccccc1Cl,inactive,–
Cc1ccc(N)cc1,inactive,–
c1ccc(C2CO2)cc1 (stereo not given),inactive,–
CCC(C)c1ccc(O)cc1 (stereo not given),–,100 µM (active)
Cc1ccc(N)c(N)c1,inactive,–
OCCCBr,inactive,–
Cc1cc(N=Nc2ccccc2C)ccc1N,inactive,–
